In all, about 47,000 compounds went through this assay and about 510 (1.1%) were called active. This is one part of a sample in which actives are shown more often than they occur. Values without a mark were called inactive. Cut-off read from the data, not from the text of the source: active = inhibition above about 30%; inactive = the rest.
biological target: Ubiquitin carboxyl-terminal hydrolase 10 (Homo sapiens) (UniProt Q14694); experiment: inhibitors of human USP10 deubiquitinase (AID 1645856); conditions: purified USP10, Ub-rhodamine fluorescence, 60 min; at 20 µM; hits give high values
Sequence (Q14694 whole entry, looked up): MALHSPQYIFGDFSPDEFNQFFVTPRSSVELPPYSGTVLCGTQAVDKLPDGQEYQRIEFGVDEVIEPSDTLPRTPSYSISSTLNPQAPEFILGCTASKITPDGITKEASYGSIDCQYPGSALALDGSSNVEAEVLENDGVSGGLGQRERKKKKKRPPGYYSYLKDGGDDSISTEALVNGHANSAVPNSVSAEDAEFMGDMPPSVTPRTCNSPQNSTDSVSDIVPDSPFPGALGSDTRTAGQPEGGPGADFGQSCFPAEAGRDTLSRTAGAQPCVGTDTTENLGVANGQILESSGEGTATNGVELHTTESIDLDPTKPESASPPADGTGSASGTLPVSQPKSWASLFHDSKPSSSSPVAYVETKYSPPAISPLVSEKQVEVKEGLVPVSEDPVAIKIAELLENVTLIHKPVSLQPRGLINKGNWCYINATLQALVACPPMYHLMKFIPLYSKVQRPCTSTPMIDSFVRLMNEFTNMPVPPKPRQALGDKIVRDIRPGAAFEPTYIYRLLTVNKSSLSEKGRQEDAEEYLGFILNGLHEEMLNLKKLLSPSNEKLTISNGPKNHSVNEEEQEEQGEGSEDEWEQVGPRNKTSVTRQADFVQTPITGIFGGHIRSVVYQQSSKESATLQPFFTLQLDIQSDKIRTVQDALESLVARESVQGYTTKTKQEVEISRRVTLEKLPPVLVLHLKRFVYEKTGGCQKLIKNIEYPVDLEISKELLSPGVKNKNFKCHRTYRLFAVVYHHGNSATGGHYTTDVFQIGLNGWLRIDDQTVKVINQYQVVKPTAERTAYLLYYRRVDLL

| SMILES | inhibition |
| --- | --- |
| FC(F)(F)c1cccc(CN2CCCn3c(nc4ccccc43)C2)c1 | -0.144% |
| CCC(C(=O)NC1CCCC1)N(C(=O)Cn1nnc(-c2ccc(C)cc2)n1)c1cccc(O)c1 (stereo unspecified) | 1.22% |
| COc1cnc(CSc2ccccc2)cc1OCC(=O)Nc1ccc2c(c1)OCO2 | 0.813% |
| CO[C@@H](/C(C)=C/C=C/C(C)=C/c1coc(C)n1)[C@@H](C)[C@@H]1C[C@H](O)[C@@]2(C)O[C@@H]2/C=C/[C@@H](C)[C@H](O)C[C@H](CC(=O)O)C/C=C/C(=O)O1 | -8.33% |
| CN(C)c1nccnc1C1CN(C(=O)c2cc(C(C)(C)C)[nH]n2)CCO1 (stereo unspecified) | 4.78% |
| Cc1nccc(N2CCCC2c2cnc(-c3ncc[nH]3)cn2)n1 (stereo unspecified) | -5.73% |
| COc1ccc(-c2cc(C(=O)Nc3ncc(C)s3)c3ccccc3n2)cc1OC | -3.26% |
| Cc1nn(-c2cccc(Cl)c2)c2c1C(C(=O)c1ccc3c(c1)OCCO3)CC(=O)N2 (stereo unspecified) | -1.54% |
| COc1cccc(CNC(=O)c2ccc3c(=O)nc4c(-c5ccccc5)n[nH]n4c3c2)c1 | 17.4% |
| O=C(NCc1ccco1)N1CCC2(CC1)Nc1ccccc1-n1cccc12 | 0.0863% |
| Cn1c(=O)n(C2CCN(C(=O)Cc3ccccc3)C2)c2ncncc21 (stereo unspecified) | 0.307% |
| CC(=O)Nc1sc2c(c1C(c1cccc(F)c1)N1CCN(CCO)CC1)CCCC2 (stereo unspecified) | -5.42% |
| Cc1cc(O)c(=O)cc2c1C[C@H]1CC(C)(C)/C=C/C[C@@]3(C)Oc4cc(=O)c(O)cc(C)c4C[C@@H]3C[C@H](O)[C@]1(C)O2 | 39.9% (active) |
| CC(C)N1CCN(S(=O)(=O)c2cc(-c3nnc(C4CC4)o3)co2)CC1 | -5.2% |
| N#Cc1ccccc1Cn1c(=O)n(CCCC(=O)NCc2ccc(F)cc2)c(=O)c2ccccc21 | 34% (active) |
| COC(=O)c1ccccc1NC(=O)c1cnc2ccccn2c1=O | 0.362% |
| O=C(c1ccccn1)N1CCC(c2nc3ccccc3cc2C(=O)N2CCCC2)CC1 | -0.709% |
| O=C(NCc1noc(C2CCCC2)n1)c1ccccc1 | 3.21% |
| CCc1nc2cc(N3CCC(C(=O)N4CCN(CC)CC4)CC3)cnc2nc1CC | -3.73% |
| CC(C)CN1C[C@@]23CN(C(=O)NCCc4ccc(F)cc4)C[C@@H](C[C@@H]2S1(=O)=O)O3 | 3.62% |
| COc1ccc(C(=O)N(c2ccccn2)c2ccccn2)cc1OC | -0.245% |
| Cc1ccc(S(=O)(=O)N2CCC(c3nc(C(=O)N(C)C)c(C)o3)CC2)cc1C | -0.0972% |
| Cc1noc(-c2cccn(Cc3cc(F)ccc3F)c2=O)n1 | 1.28% |
| O=C(COC(=O)C(Cc1c[nH]c2ccccc12)NC(=O)c1ccccc1Cl)c1ccccc1F (stereo unspecified) | 6.57% |
| O=C1CC(c2ccc(OCc3ccccc3)cc2)c2sccc2N1 (stereo unspecified) | 2.63% |
| c1ccc(-c2ccc(NCc3ccc4c(c3)OCO4)nn2)cc1 | 3.9% |

| SMILES | inhibition |
| --- | --- |
| CCN(CC)C(=O)CC[C@H]1CNC(=O)[C@@H]2[C@@H](CCN2CC2CC2)N1C | -0.533% |
| NC(=O)CCC(=O)N[C@H]1C[C@H]2CN(Cc3ccccc3)c3ccccc3CN2C1 | -7.81% |
| O=C(NC1CCCC1)c1cc(-c2cccnc2)n(-c2ccc(F)cc2)n1 | 1.77% |
| CN1CCC2(CN(c3ncccn3)CC23CCN(C(=O)Cc2ccccc2)CC3)C1=O (stereo unspecified) | -1.5% |
| COc1cccc(CCN2CCOc3nc4c(C)cccc4cc3C2)c1OC | 1.85% |
| CN(C)c1nc(C2CCN(C(=O)c3ccccc3)CC2)cn2nccc12 | -1.26% |
| Clc1cc2nc(N3CCN(c4ccccn4)CC3)c3nncn3c2cc1Cl | -8.09% |
| C/C=C(\Cl)C1=CC(=O)[C@]23C[C@H]2[C@@]2(C)CO[C@@]1(O)[C@@]3(O)O2 | -13.4% |
| O=C(Cn1cccc(-c2nc(-c3ccccc3)no2)c1=O)Nc1ccccc1F | -5.7% |
| Cc1cc(Cl)cc(C)c1OCC(=O)NC1CCCc2ccccc21 (stereo unspecified) | -1.09% |
| Cc1ccc(NC(=O)CCOc2ccccc2)cc1S(=O)(=O)Nc1ccccc1Cl | 30.4% (active) |
| O=C(CCCn1c(=O)c2ccccc2n(Cc2ccccc2F)c1=O)NC1CCCC1 | 8.78% |
| Cn1ccnc1C(NC(=O)c1ccncc1)c1ccc(F)c(F)c1 (stereo unspecified) | -4.27% |
| Cn1c(=O)[nH]c(=O)c2c1nc(N1CCCCCC1)n2CCCSc1nc2ccccc2s1 | 20.1% |
| Cc1noc(C)c1C1CCCN1C(=O)c1c(F)cccc1F (stereo unspecified) | 2.21% |
| Cc1c(-c2nnc(-c3ccccn3)o2)nnn1-c1ccccc1Cl | 1.56% |
| CC(C)CC(=O)Nc1ccc(-c2nc3ncccc3o2)cc1 | 1.25% |
| Cc1ccc(CNC(=O)CCCn2c(=O)c3sccc3n(CC(=O)OCc3ccccc3)c2=O)cc1 | 53.7% (active) |
| Cc1cc(-c2ccccc2C(=O)O)nc(C2CCCNC2)n1 (stereo unspecified) | 1.65% |
| COCCCn1c(C(=O)NCC(=O)OC(C)C)cc2c(=O)n3cccc(C)c3nc21 | 3.16% |
| O=C1CCCC2=C1C(c1ccc(C(=O)O)cc1)n1ncc(C(=O)Nc3ccc(F)cc3)c1N2 (stereo unspecified) | -5.67% |
| CSc1ncnc2c1sc1nc(-c3ccccc3)c3c(c12)CC(C)(C)OC3 | 0.0174% |
| CC(C)Cn1cnc2nc(CSc3ccccc3NC(=O)Nc3ccccc3)cc(=O)n21 | 2.5% |
| COc1ccc(CC(=O)N2CCC3(C2)C(=O)N(C)c2ccccc23)cc1 (stereo unspecified) | -4.15% |
| CCc1cccc(C)c1NC(=O)CSc1nc2c(c(=O)[nH]1)CCCC2 | 0.855% |
